Compound activity as filed in PubChem BioAssay.
Rows were chosen to be rich in hits. Some 4.1% of all compounds tested hit in one or more screens of this group.
CHT allo act – CHT positive allosteric modulators, primary screen, cell-based, membrane potential dye, choline EC20 | High affinity choline transporter 1 (Homo sapiens), Q9GZV3 | CHT-expressing cells; active compounds read high; LV-AA mutant CHT in HEK293 cells | B-score at 10 µM | 310,000 tested, 0.49% active | AID 488977, 2010;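 active means initial fluorescence not abnormally high and integrated response B-score, plate-corrected, over 3 SD above library mean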
MEKK2 WT-MEK5 – modulators of MEK5 binding to wildtype MEKK2, primary screen, biochemical, multiplex bead flow cytometry, Alexa488-MEK5 | Mitogen-activated protein kinase kinase kinase 2 (Homo sapiens), Q9Y2U5 | Alexa488-MEK5 binding to MEKK2 WT; actives lie on both sides | binding response (% of control), % at 10 µM | 290,000 tested, 1.1% active | AID 1531, 2009; in the data active means binding response below about 67% or above about 130%
CHT inh – inhibitors of human choline transporter CHT. High affinity choline transporter 1 (Homo sapiens), Q9GZV3. CHT-expressing cells, membrane potential dye, choline response; active compounds read low. B-score at 10 µM. 310,000 tested, 0.86% active;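 active means B-score over 3 SD under the library average, and starting fluorescence ratio not unusually high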;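 further: choline stimulus applied at its EC90 after an EC20 pre-addition; B-score computed on integrated fluorescence ratio after choline addition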
Mot1-301 SUMO – yeast Mot1-301 growth rescue at high temperature, primary screen, SUMOylation pathway inhibitor project, S. cerevisiae, ATP luminescence, 38.5C; S. cerevisiae Mot1-301 growth rescue; percent above DMSO median, 100 means doubled; growth rescue, % at 18.8 µM; 320,000 tested, 1% active; AID 2716, 2010;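 active means every valid replicate shows activation above 250% relative to neutral control wells; inactive means the rest, any valid replicate at or below 250%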;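 further: OY570 slx delta 5 strain wells were the positive control but not used for scaling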
MEKK3 PB1 HTS – modulators of MEKK3-MEK5 PB1 binding, primary screen, biochemical, wildtype MEKK3, multiplex bead flow cytometry, Alexa488-MEK5; Mitogen-activated protein kinase kinase kinase 3 (Homo sapiens), Q99759; bead-based flow cytometry, Alexa488-MEK5 binding to MEKK3; actives lie on both sides; 0 = blocked by unlabeled MEK5, 100 = vehicle; binding response (% of control), % at 10 µM; 290,000 tested, 1.4% active; AID 1529, 2009;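 active means binding response more than 3 SD above or below the average of its plate-row segment, actives on both sides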;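 further: Alexa488 bead fluorescence after subtracting the streptavidin-only scavenger bead signal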
Target sequence (Q99759 whole entry, looked up): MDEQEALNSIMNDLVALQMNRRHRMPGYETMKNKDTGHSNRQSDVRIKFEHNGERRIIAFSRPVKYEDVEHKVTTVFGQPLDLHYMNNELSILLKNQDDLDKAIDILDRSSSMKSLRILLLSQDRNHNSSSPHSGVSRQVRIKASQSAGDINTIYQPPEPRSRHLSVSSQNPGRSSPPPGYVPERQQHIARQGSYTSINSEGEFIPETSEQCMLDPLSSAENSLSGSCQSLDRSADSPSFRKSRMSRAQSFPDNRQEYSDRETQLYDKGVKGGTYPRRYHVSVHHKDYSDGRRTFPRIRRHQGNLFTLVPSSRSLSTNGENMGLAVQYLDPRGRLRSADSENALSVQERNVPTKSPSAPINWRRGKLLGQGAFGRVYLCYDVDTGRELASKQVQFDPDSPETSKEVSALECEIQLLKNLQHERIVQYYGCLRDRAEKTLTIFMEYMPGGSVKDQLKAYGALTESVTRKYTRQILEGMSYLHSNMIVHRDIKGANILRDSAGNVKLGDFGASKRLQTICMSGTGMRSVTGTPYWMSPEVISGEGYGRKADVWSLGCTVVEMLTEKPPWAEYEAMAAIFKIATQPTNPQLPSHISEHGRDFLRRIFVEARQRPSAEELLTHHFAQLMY
MEKK2mut PB1 HTS – MEK5 binding signal on mutant MEKK2 PB1, primary screen, biochemical, multiplex bead flow cytometry, Alexa488-MEK5; Alexa488-MEK5 binding to MEKK2 mutant; percent response, % at 10 µM; 290,000 tested, 0.35% active; AID 1530, 2009; in the data active means percent response above about 24%, passing the limit was not always enough
CHT inh conf – CHT inhibitors, confirmation, cell-based, membrane potential dye, duplicate; CHT activity remaining % of control (active compounds read low), % at 10 µM; shares compounds with CHT inh; 2,400 tested, 70% active; CHT-expressing cells, choline membrane potential dye; LV-to-AA substituted CHT, HEK293 cells;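 active means choline transporter activity left, mean of duplicates at 10 µM, below buffer-only control mean minus 3 SD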;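 further: depolarization triggered by choline at its EC90 following an EC20 pre-addition; 0% = hemicholinium-3 full block and 100% = buffer-only control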
HEK293 MPD ctr – membrane potential effects in parental HEK293, counter-screen for CHT inhibitor project, cell-based, membrane potential dye; 2,400 tested, 4% active; AID 493222, 2011; membrane potential ratio readout (active if shifted either direction beyond buffer ±3SD; no single direction) at 10 µM; shares compounds with CHT inh; choline response; active = decrease or increase beyond buffer ±3SD;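 further: parental cells lack the transporter so any hit is non-specific; ratio is peak minus trough fluorescence over baseline after EC90 choline challenge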
* = called active by the depositor; i = inactive; · = no result shown.

SMILES	CHT allo act	MEKK2 WT-MEK5	CHT inh	Mot1-301 SUMO	MEKK3 PB1 HTS	MEKK2mut PB1 HTS	CHT inh conf	HEK293 MPD ctr
CCCCN(C)C(=O)c1ccc(CS(=O)(=O)c2ccccc2C)o1	i	103	-5.3*	249	104	2	i	i
COC(=O)CSc1ccnc2cc(Cl)ccc12	i	92	i	11	89	-21	·	·
Cc1cc(C(=O)COC(=O)c2ccc[nH]c2=O)c(C)n1-c1ccccc1F	i	100	i	-11	103	20	·	·
O=C(C[n+]1cccc2ccccc21)c1ccc(Cl)cc1	i	98	-8*	188	86	-15	37%*	i
O=C(c1ccco1)N(CCC(c1ccccc1)c1ccco1)Cc1ccc(F)cc1 (configuration not stated)	i	108	i	58	114	5	·	·
COc1ccc(NC(=O)N(C)C[C@H]2Oc3c(NC(=O)C4CC4)cccc3C(=O)N([C@H](C)CO)C[C@@H]2C)cc1	·	·	·	-13	·	·	·	·
NC(=O)CC(NC(=O)c1cccc(Br)c1)c1ccc(N2CCN(c3ccccn3)CC2)c([N+](=O)[O-])c1 (configuration not stated)	i	99	i	-2	101	0	·	·
COc1ccccc1OCC(=O)NNC(=O)C(=O)N1CCCC1	i	112	i	10	100	12	·	·
CSCCC(NC(=O)c1ccco1)C(=O)NCC1CCCCC1 (configuration not stated)	·	·	·	-1	·	·	·	·
CC(C)CCn1c(Cl)nc2c1c(=O)n(C)c(=O)n2C	i	88	i	-13	89	-7	·	·
COc1ccc(S(=O)(=O)N2CCC(C(=O)NCCN3CCOCC3)CC2)cc1C	i	97	i	9	96	-8	·	·
Cc1cccc(OCC(=O)NCCCNC(=O)c2ccco2)c1	i	97	i	12	101	4	·	·
Cc1ccc(-c2csc3ncnc(-n4nnc5ccccc54)c23)cc1	i	115	-7.5*	18	106	20	63%*	i
Cc1ccc2nc(NC(=O)CN3C(=O)C4CC=CCC4C3=O)sc2c1 (configuration not stated)	i	105	-5.2*	191	111	5	i	i
CN(c1ccc(O)cc1)c1nc(-c2cccs2)cs1	i	99	-5.1*	-3	77	2	70%*	i
O=C(O)CCNC1C=CS(=O)(=O)C1 (configuration not stated)	i	87	-6.2*	0	89	-11	i	i
CCc1nc(NCc2ccccn2)c2oc3ccccc3c2n1	i	104	i	-9	107	-2	56%*	i
Cc1cn([C@H](C(=O)NCCCCCCCCCCC(=O)N2CCN(C(=O)OC(C)(C)C)CC2)[C@@H](C)O)nn1	i	·	-6.8*	98	·	·	60%*	i
CCCCn1c(CN2CCN(c3cccc(Cl)c3)CC2)nc2c1c(=O)n(C)c(=O)n2C	i	100	-13*	-24	99	-5	29%*	i
CCNC(=O)CN(Cc1ccccc1)S(=O)(=O)c1ccccc1	i	100	i	0	100	0	·	·
COc1ccc(C2C(C(=O)c3ccccc3)=C(C)Nc3nc4ccccc4n32)c(OC)c1 (configuration not stated)	i	102	i	-23	108	-4	·	·
COc1ccccc1NC(=S)NCCN1CCOCC1	i	108	-8.3*	3	103	3	i	i
C/C(=N\NC(=O)c1ccccc1O)C1C(=O)c2ccccc2C1=O	i	101	-5*	11	102	5	31%*	i
Cc1cc([N+](=O)[O-])c(NCCCCCCO)c([N+](=O)[O-])c1	i	97	-5.4*	-12	99	0	38%*	i
CCn1cc(/C=C(\NC(=O)c2ccccc2F)C(=O)NCCCn2ccnc2)c2ccccc21	i	111	-7.2*	-7	103	11	28%*	i
SMILES	CHT allo act	MEKK2 WT-MEK5	CHT inh	Mot1-301 SUMO	MEKK3 PB1 HTS	MEKK2mut PB1 HTS	CHT inh conf	HEK293 MPD ctr
COc1ccc(CCCC(=O)NCCc2ccccc2)cc1	i	109	i	55	107	3	·	·
O=C(Nc1ccccc1Cl)C1CCCN(S(=O)(=O)c2ccc(-n3cnnn3)cc2)C1 (configuration not stated)	i	102	i	-16	103	3	·	·
COc1cc(/C=N/NC(=O)COc2ccc([N+](=O)[O-])cc2)ccc1OCC(=O)N1CCOCC1	i	99	i	11	99	-3	·	·
CC(C)OCCCN1CN(S(=O)(=O)c2cccs2)c2nc3ccccc3nc21	i	99	i	-16	102	1	·	·
O=C(C1CC(=O)N(C2CCCC2)C1)N1CCC(Cc2ccccc2)CC1 (configuration not stated)	i	110	-5.8*	-23	108	10	55%*	i
O=C(C[n+]1cccc2ccccc21)c1ccc([N+](=O)[O-])cc1	i	89	i	-2	86	-2	·	·
COc1cccc(C(=O)NN/C(C)=C/C(=O)C(F)(F)C(F)(F)C(F)(F)F)c1	i	106	-8.4*	9	105	3	67%*	i
CCOC(=O)c1cccc(NC(=O)CSc2nnc(C)n2Cc2ccccc2)c1	i	101	-6.9*	1	103	5	66%*	i
Cc1nnc(SCC(=O)c2ccccc2)n1Cc1ccccc1	i	91	-5.3*	4	91	-1	47%*	-8.6*
